Results on 29 compounds are retold here after PubChem BioAssay (Tox21).

“And” between values parts separate entries of the source, which are not always exact repeats. Equal entries are not always repeated. Records with an inconclusive call do not appear. Entries that show only a call come without a potency. The source made the active and inactive calls. The call rests on the fitted dose curve; in most records, active means well fitted inhibition curve with a large enough effect in the repeat runs; inconclusive means weak or mixed curves; inactive means no such curve, though single readings can be large or run the other way.
Potency means the concentration at half of the fitted maximal effect.

For this experiment, the target named is Aromatase (Homo sapiens) (UniProt P11511). Kind of experiment: qHTS assay to identify aromatase inhibitors (AID 743083). Further: nearly all actives have a fitted effect of over 55% in size. The following applies: MCF-7 aro ERE, testosterone-driven ERE luciferase, 24 h; series mostly up to 70.3 µM. Background: Quantitative high-throughput screening tests each substance at several concentrations.
Aromatase (Homo sapiens), sequence (P11511 whole entry, looked up): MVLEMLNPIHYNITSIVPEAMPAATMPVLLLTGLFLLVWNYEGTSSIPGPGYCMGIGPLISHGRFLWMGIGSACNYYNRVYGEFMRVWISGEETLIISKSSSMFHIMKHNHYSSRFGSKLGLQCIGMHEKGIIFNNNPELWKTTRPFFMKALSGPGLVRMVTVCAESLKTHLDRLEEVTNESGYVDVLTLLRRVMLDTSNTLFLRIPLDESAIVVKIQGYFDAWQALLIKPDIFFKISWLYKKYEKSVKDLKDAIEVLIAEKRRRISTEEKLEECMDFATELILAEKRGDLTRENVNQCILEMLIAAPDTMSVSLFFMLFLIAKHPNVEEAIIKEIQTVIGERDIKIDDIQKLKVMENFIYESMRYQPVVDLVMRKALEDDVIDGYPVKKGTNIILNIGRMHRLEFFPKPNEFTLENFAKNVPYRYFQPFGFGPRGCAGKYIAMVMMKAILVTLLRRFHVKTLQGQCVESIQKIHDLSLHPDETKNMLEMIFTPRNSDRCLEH
For `C[C@@H](O)[C@H]1C(=O)N2C(C(=O)O)=C(S[C@@H]3CN[C@H](CNS(N)(=O)=O)C3)[C@H](C)[C@H]12`, the Potency result is “inactive”. On to `O=C(NC1CCN(CCc2c[nH]c3ccccc23)CC1)c1ccccc1`, for which the Potency result is “inactive”. In the case of `Cc1c(-c2cccnc2)c2ccccc2n1CCCCC(=O)O`, the Potency was 43.3 µM (active).

Consider `COc1ccc(C(=O)c2ccc(C)cc2)c(O)c1`, for which the Potency entry is “inactive”.

As to `O=C(O)c1cc(C(=O)O)c(C(=O)O)cc1C(=O)O`, the Potency entry was “inactive”. As for `C1CCN(CN2CCCCC2)CC1`, the Potency result was “inactive”. With `O=C1c2ccccc2C(=O)c2c1ccc(O)c2O`, the Potency entry is “inactive”.

`CC1=CC(=C(c2ccc(N)cc2)c2ccc(N)cc2)C=CC1=N`: the Potency is 8.41 µM (active). As for `O=[N+]([O-])c1ccc(Cl)cc1Cl`, the Potency result was “inactive”. Under `CCCCCCCCCCCCSC#N` stands “inactive”.

With `C/C=C1\[C@H]2C=C(C)C[C@]1(N)c1ccc(=O)[nH]c1C2`, the Potency result was “inactive”. `Cc1cc(SC2=C(O)C[C@@](CCc3ccc(N)cc3)(C(C)C)OC2=O)c(C(C)(C)C)cc1CO`: the Potency entry is “inactive”. As to `O=C(OC1C[C@H]2CC[C@@H](C1)[N+]21CCCC1)C(O)(c1ccccc1)c1ccccc1` (some centres undefined), the Potency result was “inactive”. Under `CC(C)C[C@H](NC(=O)[C@H](Cc1ccccc1)NC(=O)c1cnccn1)B(O)O` stands 21.1 nM (active) and 15 nM (active); under `CC(=O)c1ccc(Cl)c(Cl)c1Cl`, “inactive”; under `C[C@H](CN1CCCC1)C(=O)c1ccc(C(F)(F)F)cc1`, “inactive”. `C=CCCC`: the Potency entry is “inactive”.

As for `CC(=O)Nc1ccccc1O`, the Potency entry was “inactive”.

As to `O=C(O)CNc1ccccc1`, the Potency result was “inactive”. Under `CC(C)CC(C)(C)C` stands “inactive”.

With `O=C1OC(=O)C2CC=CCC12` (centres undefined), the Potency result was “inactive”. For the compound `SCCOCCOCCS`, the Potency entry was “inactive”.

As for `S=c1[nH][nH]c(=S)s1`, the Potency result was “inactive”. Take `Cc1nc2sccn2c(=O)c1CCN1CCC(=C(c2ccc(F)cc2)c2ccc(F)cc2)CC1`: the Potency result was “inactive”. With `O=C(O)c1ccccc1-n1cc(C(=O)O)c(=O)c2cc(Nc3c(F)cc(F)cc3Cl)c(Cl)cc21`, the Potency result is “inactive”. Turning to `O=C(O)COCC(=O)O`, the Potency result was “inactive”. Under `NC(=O)c1ccccc1` stands “inactive”; under `CCN(CCCCOC(=O)c1ccc(OC)c(OC)c1)C(C)Cc1ccc(OC)cc1` (centres undefined), “inactive”; under `CCCN(C1CCN(C(=O)C2CCNCC2)CC1)[C@@H]1CCc2ccc(OC)cc2C1`, “inactive”.
